CYP2C19 activ: human CYP2C19 activators, primary screen, biochemical, luminescence. 96,000 tested, under 10 active. activation factor at 5 µM. recombinant CYP2C19, luciferin-H EGE luminescence; active compounds read high; 0 = fully inhibited enzyme, 1 = untreated enzyme. AID 1025, 2008. Cytochrome P450 2C19 (Homo sapiens), P33261;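 active = activation factor of at least 2 at 5 µM in the primary screen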;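 note: 0 = wells with 2.5 mM tranylcypromine and 1 = vehicle-only wells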
Target sequence (P33261 whole entry, looked up): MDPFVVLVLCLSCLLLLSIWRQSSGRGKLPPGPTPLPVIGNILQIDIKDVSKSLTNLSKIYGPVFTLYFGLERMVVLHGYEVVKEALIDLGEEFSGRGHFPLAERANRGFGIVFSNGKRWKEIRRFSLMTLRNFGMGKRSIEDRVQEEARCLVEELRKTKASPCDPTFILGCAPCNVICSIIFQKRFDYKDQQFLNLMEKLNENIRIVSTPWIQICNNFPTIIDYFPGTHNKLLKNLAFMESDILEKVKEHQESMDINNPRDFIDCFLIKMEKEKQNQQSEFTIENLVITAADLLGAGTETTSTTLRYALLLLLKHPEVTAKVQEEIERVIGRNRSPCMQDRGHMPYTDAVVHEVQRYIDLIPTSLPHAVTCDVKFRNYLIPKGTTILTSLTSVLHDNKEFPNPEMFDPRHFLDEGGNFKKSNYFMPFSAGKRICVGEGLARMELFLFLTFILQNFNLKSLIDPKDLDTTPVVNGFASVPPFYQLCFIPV
PostGolgi ctrl: growth inhibition of yeast control strain, primary screen, counter-screen for post-Golgi transport modulator project. AID 738, 2007. inhibition, % at 10 µM. hit rate 5% among 98,000. efflux-deficient yeast background strain, growth absorbance A615, 16 h
CYP2C9 act: human CYP2C9 activators, primary screen, biochemical, luminescence; recombinant CYP2C9, luciferin-H conversion; active compounds read high; factor 1 = untreated enzyme, 0 = blocked; AID 1024, 2008; activation factor at 5 µM; Cytochrome P450 2C9 (Homo sapiens), P11712; hit rate 1.4% among 96,000;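 active = activation factor of 2 or more for CYP2C9 at a 5 µM dose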;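 note: 0 = sulfaphenazole-blocked wells and 1 = vehicle-only wells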
CYP2C19 inhib: blockers of cytochrome P450 2C19 activity – biochemical, luminescence, ADME assay, primary screen. P33261. CYP2C19 Supersomes, luciferin-H EGE luminescence, 30 min. inhibition, % at 5 µM. hit rate 21% among 96,000;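 active = CYP2C19 inhibition above a set limit at 5 µM in the primary screen, cut at about 50% in these data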;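 note: plate controls were negative control wells for no effect and 2.5 mM tranylcypromine positive control for full effect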
PostGolgi yeast: phenotypic screen on post-Golgi transport, primary screen. hit rate 0.9% among 98,000. post-Golgi transport phenotypic cell assay. inhibition, % at 10 µM. AID 739, 2007;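 note: yeast cells grown in 1536-well plates; yeast grown about 18 h at 30C before absorbance read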
CYP2C9 inhib: blockers of cytochrome P450 2C9 activity – biochemical, luminescence, ADME assay, primary screen. P11712. CYP2C9 Supersomes, luciferin-H conversion. inhibition, % at 5 µM. hit rate 20% among 96,000. AID 777, 2007;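 active = blocking of liver enzyme CYP2C9 beyond about 50% at 5 µM, limit read from the data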
Starred values were filed as active, the others as inactive; nt = not tested or not shown. Compounds with a hit are over-represented: about 32% of the library has one in this group of screens. Cut-off read from the data, not from the text of the source, unless noted: active = inhibition above about 30%; inactive = the rest.

SMILES | CYP2C19 activ | PostGolgi ctrl | CYP2C9 act | CYP2C19 inhib | PostGolgi yeast | CYP2C9 inhib
Cn1ccnc1SCC(=O)NC1CC1 | 1.2 | -3.4 | 0.8 | -15.1 | -3.4 | 16.5
CCC1(CC)Cc2ccccc2C(=C(C#N)C#N)N1 | 0.8 | 14.9 | 0.8 | 22.7 | 19.1 | 15.3
COc1cc(/C=N/NC(=O)c2cccc([N+](=O)[O-])c2)ccc1OCc1ccc(C)cc1 | 1 | 1.4 | 1.2 | -3.0 | -21.1 | -23.7
COc1ccc(NC(=O)NS(=O)(=O)c2ccc(C)cc2)c(OC)c1 | 0.7 | -3.6 | 0.1 | 27.4 | -3.0 | 91.5*
CC(=O)c1ccc(NC(=O)N[C@@H](CC(C)C)C(=O)O)cc1 | 1.1 | 8.5 | 1.1 | -8.5 | -0.2 | -7.0
CC(C)OCCCNC(=O)c1ccncc1 | 0.1 | 2.0 | 0.2 | 89.3* | 5.6 | 75.4*
COc1ccc(N2CCN(C(CNC(=O)c3cccc(Cl)c3)c3cccnc3)CC2)cc1 (configuration not stated) | 0.7 | 3.8 | 0.4 | 33.8 | 12.6 | 55.5*
CN(C)S(=O)(=O)c1ccc2oc(SCC(=O)NCC(F)(F)F)nc2c1 | 0.9 | -1.7 | 0.9 | 14.8 | -4.0 | 11.2
C=CCNC(=O)c1onc(CSc2cc(C)ccc2C)c1C(=O)O | 0.9 | -1.2 | 0.2 | 8.7 | 0.2 | 76.8*
CCOc1ccccc1N1CC(C(=O)Nc2ccc(C(=O)O)cc2)CC1=O (configuration not stated) | 1 | -5.8 | 1 | 3.9 | 17.7 | 2.8
OCC12COC(c3ccccc3)N1C(c1ccccc1)OC2 (configuration not stated) | 0.3 | 23.9 | 0.5 | 69.4* | 1.3 | 46.6
Cc1ccc(-n2ncc3c(=O)n(Cc4cccnc4)cnc32)cc1 | 0.7 | 16.8 | 0.6 | 26.5 | 1.9 | 35.4
Cc1nn(C)c(Cl)c1NC(=O)OCc1ccc(F)cc1 | 0.7 | 5.5 | 0.9 | 33.8 | -1.7 | 14.1
COc1cccc(OC)c1C(=O)Nc1ccc2c(c1)OCCO2 | 0.9 | 2.6 | 1 | 11.6 | -1.6 | -1.6
O=C1NC(NS(=O)(=O)c2ccccc2)(C(F)(F)F)C(=O)N1Cc1cccnc1 (configuration not stated) | 1 | 1.7 | 0.3 | 3.0 | 0.6 | 66.9*
CCOC(=O)c1sc(NC(=O)CSc2nnnn2-c2ccc(C)cc2)c(C(=O)OCC)c1C | 0.5 | -6.7 | 0.2 | 48.2 | -7.4 | 80.1*
CCc1ccc2[nH]c(=O)c(C(c3nnnn3CCOC)N3CCN(c4ccc(F)cc4)CC3)cc2c1 (configuration not stated) | 0 | 4.7 | 0.3 | 96.0* | -0.6 | 69.4*
COc1ccccc1NC(=O)CSc1nc2ccccc2cc1Cc1ccccc1 | 0 | 7.6 | 0.4 | 99.1* | 0.2 | 55.2*
CC(C)(C)NC(=O)CSc1nnc(C2CC2)n1Cc1ccccc1 | 0.9 | 5.6 | 0.9 | 12.7 | 5.5 | 12.1
O=C(O)c1cc2cccc(S(=O)(=O)N3CCOCC3)c2cc1O | 1 | -3.5 | 1 | 0.0 | 4.8 | 1.9
O=S(=O)(NCCc1ccncc1)c1ccc(Br)cc1 | 0 | 0.3 | 0 | 99.7* | -1.0 | 97.5*
COc1ccc(-c2nc(C#N)c(N3CCCCCC3)o2)cc1OC | 0.7 | 34.4* | 0.5 | 33.8 | 13.4 | 51.9*
CC1(C)CC(=O)C(C=NCCN2CCOCC2)=C(O)C1 | 0.8 | 14.1 | 1 | 24.0 | 9.4 | -3.2
CCCS(=O)(=O)N1CCCC(C(=O)NCCCN2CCN(c3ccccc3F)CC2)C1 (configuration not stated) | 1 | -6.3 | 1 | -0.2 | -3.5 | 2.2
CCOC(=O)C1CCN(CC(=O)Nc2c(C(=O)OC)[nH]c3cccc(C)c23)CC1 | 0.7 | 1.2 | 0.7 | 32.1 | 4.6 | 26.3
SMILES | CYP2C19 activ | PostGolgi ctrl | CYP2C9 act | CYP2C19 inhib | PostGolgi yeast | CYP2C9 inhib
Cc1ccc(SCc2nc3ccccc3n2CC(=O)Nc2ccccc2)cc1 | 0.4 | 2.7 | 0.2 | 56.9* | -18.5 | 84.3*
COc1ccc(N2CCN(S(=O)(=O)c3ccc(C(=O)NC4CCCC4)cc3)CC2)cc1 | nt | 4.8 | nt | nt | -3.6 | nt
COc1ccccc1NC(=O)Cn1c(CN2CCCCC2)nc2ccccc2c1=O | 0.5 | 29.4 | 0.7 | 47.2 | 0.0 | 31.8
CC(C)NC(=O)c1ccc(OC2CSC2)cc1 | 0.9 | 15.7 | 1 | 7.8 | 1.1 | 0.4
Cc1ccc2c(c1)c1ncnc(N3CCOCC3)c1n2C | 1 | 36.2* | 0.8 | 2.3 | 19.7 | 18.3
O=C(N/N=C1\CCCc2ccccc21)C(O)c1ccccc1 (configuration not stated) | 0.7 | -3.6 | 1.3 | 29.1 | 1.1 | -30.1
O=C(NCCN1C(=O)CSC1=O)c1ccccc1 | 1 | -9.8 | 1.1 | -0.6 | -4.0 | -13.9
O=C1c2cccnc2C(=O)N1c1cccc(-c2nc3ccccc3o2)c1 | 1 | -9.5 | 1.1 | 3.0 | -1.2 | -5.7
COc1ccccc1OC(=O)C1CC(=O)N(c2ccc(Cl)cc2)C1 (configuration not stated) | 0.6 | 8.0 | 0.7 | 43.6 | -10.6 | 34.6
COc1ccccc1-c1cc(C(=O)Nc2c(C)n(C)n(-c3ccccc3)c2=O)no1 | 1 | 5.0 | 2.6* | -0.6 | 10.4 | -159.1
Cc1cc(NCC(C)C)n2ncnc2n1 | 1.1 | 6.7 | 1.2 | -13.5 | 11.4 | -18.3
c1ccc2oc(-c3ccc(Nc4nc(N5CCCCC5)nc(N5CCOCC5)n4)cc3)nc2c1 | 1 | 26.3 | 0.8 | 3.8 | 15.9 | 18.5
COc1ccc(CCNc2nc(N3CCOCC3)nc(N3CCOCC3)n2)cc1OC | 0.8 | 20.3 | 0.9 | 17.0 | 4.2 | 5.2
CC(C)CCN1C(=O)c2ccc(C(=O)OCn3nnc4ccccc4c3=O)cc2C1=O | 0.9 | -3.3 | 0.9 | 8.0 | -8.9 | 10.5
CCS(=O)(=O)N1CCN(Cc2ccncc2)CC1 | 0.8 | -1.5 | 0.7 | 23.9 | 9.9 | 27.0
Cc1cc2ccccc2n1CCNC(=O)C1CCCCC1 | 0.3 | 10.1 | 0.6 | 68.5* | -6.2 | 38.4
Cn1ccnc1SCC(=O)NC1CCCCC1 | 0.1 | 5.2 | 1 | 91.9* | -2.6 | -4.6
N#Cc1ccccc1N=C1CCCN1Cc1ccccc1 | 0.2 | 6.1 | 0.8 | 84.6* | 2.6 | 21.6
CCOC(=O)c1cnn(-c2ccccc2)c1-n1cccc1C(=O)C(=O)Nc1ccccc1C(F)(F)F | 0.5 | 7.1 | 0.3 | 53.9* | 3.4 | 65.4*
Cc1n[nH]c(C)c1S(=O)(=O)N1CCCC(C(=O)N2CCN(c3ccc(Cl)cc3)CC2)C1 (configuration not stated) | 0.6 | 44.4* | 0.7 | 35.4 | 16.5 | 32.8
Cc1cnc(NC(=O)CSc2nnc(-c3ccncc3)n2C2CCCCC2)s1 | 0.2 | 6.8 | 0.6 | 76.5* | 19.5 | 44.3
CC1(C)Cc2nc3oc4c(N(CCO)Cc5ccccc5)ncnc4c3cc2CO1 | 0.7 | 7.5 | 0.6 | 26.8 | 6.2 | 42.5
N#Cc1c(NC(=O)c2ccc(Cn3cc(Br)cn3)o2)sc2c1CCCCCC2 | 0.7 | 4.2 | 0.4 | 31.0 | -3.0 | 58.1*

Assay outcomes (PubChem)
